Measured values from the supplement of paper PMC8728848.
Many of the other results were omitted from the sample, so the strongest signals are more common in it than they were.

Columns and labels:
Test in all cases: glycan array binding signal (z-score within array); higher = stronger binding
Conditions in all cases: glycan notation: IUPAC condensed, linker removed
[1] = molecular target: Fuc(a1-2)Gal
Outline: (§1)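 Columns mapping to the same glycan were averaged after glycan names were converted to IUPAC-condensed notation. The data come from 3228 arrays in the Consortium for Functional Glycomics database, limited to those with an available protein sequence. Binding is reported as a within-array Z-score averaged across arrays of one protein sequence and across linkers.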

[2] = molecular target: Fuc(a1-2)Gal(b1-4)[Fuc(a1-3)]GalNAc(b1-3)Gal(b1-4)[Fuc(a1-3)]GlcNAc(b1-3)Gal(b1-4)[Fuc(a1-3)]GalNAc
Outline: as §1

[3] = molecular target: Fuc(a1-3)[Gal(b1-4)]GlcNAc(b1-4)Gal(b1-4)[Fuc(a1-3)]GlcNAc(b1-4)Gal(b1-4)[Fuc(a1-3)]GlcNAc
Outline: as §1

[4] = molecular target: Gal(b1-3)GalNAc
Outline: as §1

[5] = molecular target: Gal(b1-3)GalNAc(b1-3)Gal(b1-4)GlcNAc
Outline: as §1

[6] = molecular target: Gal(b1-3)[GlcNAc(b1-6)]GalNAc
Outline: as §1

[7] = molecular target: Gal(b1-4)GlcNAc(b1-3)GalNAc
Outline: as §1

[8] = molecular target: Gal4S6S(b1-4)GlcNAc
Outline: as §1

[9] = molecular target: GalNAc(b1-4)GlcNAc
Outline: as §1

[10] = molecular target: Glc(a1-6)Glc(a1-6)Glc
Outline: as §1

[11] = molecular target: Man(a1-2)Man(a1-2)Man(a1-3)Man
Outline: as §1

[12] = molecular target: Man(a1-2)Man(a1-3)[Man(a1-2)Man(a1-6)]Man
Outline: as §1

[13] = molecular target: Man(a1-2)Man(a1-3)[Man(a1-3)[Man(a1-6)]Man(a1-6)]Man(b1-4)GlcNAc(b1-4)GlcNAc
Outline: as §1

[14] = molecular target: Man(a1-3)[Man(a1-6)]Man(a1-6)[Man(a1-3)]Man(b1-4)GlcNAc(b1-4)GlcNAc
Outline: as §1

[15] = molecular target: Man(a1-3)[Man(a1-6)]Man(b1-4)GlcNAc(b1-4)GlcNAc
Outline: as §1

[16] = molecular target: Neu5Ac(a2-3)Gal(b1-3)GalNAc(b1-3)Gal(a1-4)Gal(b1-4)Glc
Outline: as §1

[17] = molecular target: Neu5Ac(a2-3)[GalNAc(b1-4)]Gal(b1-4)GlcNAc
Outline: as §1

[18] = molecular target: Neu5Gc(a2-3)Gal(b1-4)Glc
Outline: as §1

[19] = molecular target: Fuc(a1-2)Gal(b1-3)GalNAc(b1-3)Gal(b1-4)Glc
Outline: as §1

[20] = molecular target: Gal(b1-3)GalNAc(b1-3)Gal(b1-4)Glc
Outline: as §1

[21] = molecular target: Gal(b1-3)GalNAc(b1-4)Gal(b1-4)Glc
Outline: as §1

[22] = molecular target: Gal(b1-4)Glc
Outline: as §1

[23] = molecular target: Gal(b1-4)GlcNAc
Outline: as §1

[24] = molecular target: Gal(b1-4)GlcNAc(b1-3)Gal(b1-4)Glc
Outline: as §1

[25] = molecular target: Gal(b1-4)GlcNAc(b1-3)Gal(b1-4)GlcNAc(b1-3)Gal(b1-4)GlcNAc
Outline: as §1

[26] = molecular target: GlcNAc(a1-3)Gal(b1-4)GlcNAc
Outline: as §1

[27] = molecular target: GlcNAc(a1-6)Gal(b1-4)GlcNAc
Outline: as §1

[28] = molecular target: GlcNAc(b1-3)Gal
Outline: as §1

[29] = molecular target: GlcNAc(b1-3)Gal(b1-3)GalNAc
Outline: as §1

[30] = molecular target: GlcNAc(b1-6)Gal(b1-4)GlcNAc
Outline: as §1

[31] = molecular target: Neu5Gc(a2-3)Gal(b1-4)GlcNAc
Outline: as §1

Binder	glycan array binding signal (z-score) [1]	glycan array binding signal (z-score) [2]	glycan array binding signal (z-score) [3]	glycan array binding signal (z-score) [4]	glycan array binding signal (z-score) [5]	glycan array binding signal (z-score) [6]	glycan array binding signal (z-score) [7]	glycan array binding signal (z-score) [8]	glycan array binding signal (z-score) [9]	glycan array binding signal (z-score) [10]	glycan array binding signal (z-score) [11]	glycan array binding signal (z-score) [12]	glycan array binding signal (z-score) [13]	glycan array binding signal (z-score) [14]	glycan array binding signal (z-score) [15]	glycan array binding signal (z-score) [16]	glycan array binding signal (z-score) [17]	glycan array binding signal (z-score) [18]	glycan array binding signal (z-score) [19]	glycan array binding signal (z-score) [20]	glycan array binding signal (z-score) [21]	glycan array binding signal (z-score) [22]	glycan array binding signal (z-score) [23]	glycan array binding signal (z-score) [24]	glycan array binding signal (z-score) [25]	glycan array binding signal (z-score) [26]	glycan array binding signal (z-score) [27]	glycan array binding signal (z-score) [28]	glycan array binding signal (z-score) [29]	glycan array binding signal (z-score) [30]	glycan array binding signal (z-score) [31]
ASA (Allium sativum) (protein) KAHEKERMGRNTPSAKLMSIAAVAAILTILASTCMARNLLTNGEGLYAGQSLNVEPYHFIMQEDCNLVLYDHSTAVWATNTDIPGKKECRAVLQSDGNFVVYDADGRPLWASHSVRGNGNYVLVLQEDGNVVIYGSDIWSTGTYVKAARGPVVVAMNGTVDGGSLIRPVIVNKNHVPVIRKVGTLSRNILRNDEGLYAGQSLDVEPYHFIMHEDCNLVLYDHSTAVWASNTDIPGKKGCKAVLQSDGNFVVYDAEGRSLWASHSVRGNGNYVLVLQEDGNVVIYGSDIWSTDTYRKSARGPVIRKVGTLAGAA	-0.156	-0.081	-0.229	-0.222	-0.231	-0.211	-0.23	-0.222	-0.151	-0.228	6.7	2.2	6.08	5.45	6.64	-0.228	-0.172	-0.208	–	–	–	–	–	–	–	–	–	–	–	–	–
TbCVNHOa (Tuber borchii), Q5MK11 (protein) GSHIGPYMSYADSSRNAVLTNGGRTLRAECRNADGNWVTSELDLDTCIGNPNGFLGWGMQNFSHSSEDIKLEEGGRKLTCRPKTVDGGFRERQGIDLNRIQNVNGRLVFQ	-0.262	–	–	–	–	–	–	–	-0.239	–	3.86	–	–	–	–	–	–	–	3.46	5.6	-0.271	-0.264	-0.238	2.73	-0.058	-0.293	-0.292	-0.283	-0.222	-0.247	-0.209
